Hits are enriched below; roughly 3.4% of the tested compounds scored in any of these assays.
KAT2A inh – blocks human GCN5L2 histone acetyltransferase. Q92830. GCN5L2 HAT assay, ThioGlo1 CoA-SH fluorescence. Potency, µM (top dose mostly 58.9 µM), for inactives: at the top dose activity change, negative = inhibition, actives largely listed as inhibitors. actives 0.21% (n = 390,000). AID 504327; also: % is scaled to controls: 0 for no effect and ±100 for the full control effect
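GCN5L2 (20nM final) in 50mM HEPES, 0.1mM EDTA pH 7.5, 0.01% Tween-20 was preincubated 15 min at room temperature with compound, then given ThioGlo1 (50uM), H3(1-25) peptide (75uM) and acetyl-CoA (70uM); CoA-thiol fluorescence (Ex340/Em540) was read at 0 and 20 min.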
Mito fusion yeast – blocks mitochondrial division or promotes mitochondrial fusion. S. cerevisiae fusion-defective mutant growth rescue, CellTiterGlo 48 h. Potency, µM (doses to about 46.1 µM), for the others: at the top dose growth rescue (activation), hits mostly activators. actives 0.23% (n = 320,000). AID 485298; also: % of control where 0% means no effect; nearly all actives have a fitted effect of over 45% in size
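Read-out: ATP-based luminescence (CellTiterGlo, 10 min ambient) reporting growth of fusion-defective ts yeast after 48 hours at 37C on glycerol/ethanol YPEG medium in the presence of compound.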
PKM2 activator – increases activity of human pyruvate kinase M2. P14618. Potency, µM (series often up to 57.5 µM), without a hit: top-dose activation, hits mostly activators. actives 0.34% (n = 260,000). purified PKM2, Kinase-Glo ATP luminescence, activation; response scale: 0% is enzyme alone, no compound; also: % is scaled to controls: 0 for no effect and ±100 for the full control effect; nearly all actives have a fitted effect of over 55% in size
Target sequence (P14618 whole entry, looked up): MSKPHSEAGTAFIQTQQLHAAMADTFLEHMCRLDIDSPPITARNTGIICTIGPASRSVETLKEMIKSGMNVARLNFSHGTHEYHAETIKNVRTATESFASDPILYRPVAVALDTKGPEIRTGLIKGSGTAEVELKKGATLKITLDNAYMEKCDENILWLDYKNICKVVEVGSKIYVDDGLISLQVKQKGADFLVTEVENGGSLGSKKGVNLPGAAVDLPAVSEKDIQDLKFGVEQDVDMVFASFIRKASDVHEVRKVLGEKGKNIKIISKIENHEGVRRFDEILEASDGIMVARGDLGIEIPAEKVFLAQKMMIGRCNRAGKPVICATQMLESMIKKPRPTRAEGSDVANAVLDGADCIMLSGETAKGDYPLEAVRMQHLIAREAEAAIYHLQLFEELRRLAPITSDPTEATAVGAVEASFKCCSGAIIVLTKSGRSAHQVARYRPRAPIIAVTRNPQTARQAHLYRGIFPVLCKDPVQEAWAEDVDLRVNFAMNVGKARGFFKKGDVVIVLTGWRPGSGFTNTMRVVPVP
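Kinase-Glo luminescence reports ATP generated from ADP (0.1 mM) and PEP (0.5 mM) by purified hPK-M2 after 1 h at room temperature, pH 7.2 imidazole buffer; intermediate enzyme activity allows detecting inhibitors and activators.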
VDR inh – blocks the human vitamin D receptor | VDR-SRC2-3 peptide fluorescence polarization, 2 h | AID 504847 | actives 0.93% (n = 400,000) | Potency, µM, without a hit: max response, negative = inhibition, actives largely listed as inhibitors | P11473; also: % is scaled to controls: 0 for no effect and ±100 for the full control effect
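Inhibition of the VDR/SRC2-3 peptide interaction is quantified by fluorescence polarization. Compounds (23 nl, pintool) incubate with the reagents for 2 hours at ambient room temperature.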
PLK1 PBD inh – blocks phosphopeptide binding to human PLK1 polo-box domain | Plk1 PBD binding of FITC phosphopeptide, fluorescence polarization | Potency, µM, inactives show max response, negative = inhibition, hits mostly inhibitors | actives 2.8% (n = 360,000) | AID 720504; also: series mostly up to about 57 µM; % is scaled to controls: 0 for no effect and ±100 for the full control effect; nearly all actives have a fitted effect of over 65% in size
GLS inh – glutaminase GLS (human) inhibition | O94925 | GLS enzymatic activity, qHTS titration | Potency, µM (doses to about 45.5 µM), without a hit: at the highest dose activity change, negative = inhibition, actives largely listed as inhibitors | actives 0.21% (n = 410,000) | AID 624170; also: % is scaled to controls: 0 for no effect and ±100 for the full control effect
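Read-out is an Amplex red fluorescence increase coupled through glutamate oxidase and HRP, measured before and after 30 min room-temperature incubation. hKGA is in 45 mM KH2PO4 (pH 8.2) with 0.02% Tween-20; glutamine added as 1mM solution.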
The depositor's hits bear a star; ? = inconclusive; . = not tested or not shown; ! = not confirmed by another sample. Calls follow the shape of the dose curve; as a rule, active = well fitted curve in the direction sought with a large enough effect; inconclusive = small, poorly fitted or top-dose-only effect, or another doubt; inactive = no such curve, though single readings can be large; an effect the other way counts as inactive or inconclusive. Potency is read from the fitted curve at half-maximal effect.

SMILES | KAT2A inh | Mito fusion yeast | PKM2 activator | VDR inh | PLK1 PBD inh | GLS inh
O=C(CSc1ccc(-c2ccccn2)nn1)N1CCCC1 | 0.5% | 11.1% | 4.6% | 70.8µM* | 13.4µM* | ?
COc1cccc(Cn2c(=O)c(-c3ccccc3)nc3cnc(N(C)C)nc32)c1 | -28.2% | . | . | 9.5% | . | .
c1csc(-c2nn3c(Cn4nnc5ccccc54)nnc3s2)c1 | -3.9% | 3.3% | 16.6% | 13.6% | -9.4% | -0.9%
COc1cccc(-c2oc3c(c2-c2ccc(OC)nc2)C(O)CCC3)c1 (stereo unspecified) | . | . | . | . | -4.7% | 6.8%
Cc1ccc(-c2nc(S(=O)(=O)c3ccc(Cl)cc3)c(N3CCCCC3)o2)cc1 | -4.2% | . | . | 0.6% | . | -7.1%
COc1ccc(OC2CCN(S(=O)(=O)c3ccc(C(C)=O)cc3)CC2)cc1 | -16.0% | ? | . | 5.6% | 2.2% | 0.7%
Cc1ccc(SCc2[nH]nc3c2C(c2ccc(C)o2)C(C#N)=C(N)O3)cc1 (stereo unspecified) | 82.4% | 0.9% | 4.7% | -27.9% | ? | 12.8%
Cc1ccc(-n2nc(-c3ccco3)cc2C(=O)O)c(C)c1 | ? | 2.5% | 28.2µM* | -25.7% | -27.0% | 156.1%
CCCCNc1nc(C)nc2c1nc(-c1ccccc1)n2CC1CCCN1CC (stereo unspecified) | . | . | -0.2% | . | . | .
Cc1cccc(C)c1-n1nnnc1C(c1ccnc2ccccc12)N1CCN(c2ccccc2F)CC1 (stereo unspecified) | . | . | . | . | 1.6% | -0.4%
Cc1ccc(C(=O)NC(Cc2c[nH]c3ccccc23)C(=O)O)cc1 (stereo unspecified) | 0.3% | 1.4% | -4.9% | -11.2% | -8.2% | 22.2%
CCOc1ccccc1NCc1nnc2n1CCCCC2 | -10.6% | . | . | 13.3% | . | 3.3%
O=C(NC(=S)Nc1ccc(S(=O)(=O)Nc2ncccn2)cc1)c1ccc(Br)cc1 | 1.8% | 5.4% | 0.5% | -0.4% | 10.6µM* | -18.2%
S=c1nc[nH]c2c1ncn2C1CCCO1 (stereo unspecified) | -1.3% | -8.4% | -1.9% | ? | 26.7µM* | -1.0%
CCN1C(=O)c2ccccc2C1Nc1cccc(OCCN2CCCCC2)c1 (stereo unspecified) | . | . | . | . | . | 18.6%
N#Cc1c(-c2ccncc2)c2c([nH]c1=O)-c1ccccc1OC2 | -14.0% | 4.4% | 1.1% | . | . | .
CCOC(=O)c1ccc(NS(=O)(=O)c2ccc3[nH]c(=O)[nH]c3c2)cc1 | -4.4% | -9.0% | -6.7% | -19.4% | 11.9µM* | 9.3%
Cc1ccc(NS(=O)(=O)c2c(C)nc3sccn3c2=O)cc1C | -8.5% | 3.3% | 4.47µM* | 2.6% | -0.2% | -0.6%
CSc1nc(N(CCO)CCO)c2sc3nc(-c4ccco4)c4c(c3c2n1)CCC4 | ? | 22.9% | 0.9% | -11.4% | ? | 7.08µM*
CCN1CCN(C(=S)c2ccc(OC)cc2)CC1 | 30.0% | -20.5% | -3.2% | -0.3% | 9.47µM* | 14.2%
C=CCOc1ccccc1C1C2=C(CC(C)(C)CC2=O)Nc2c1c(=O)n(C)c(=O)n2C (stereo unspecified) | -7.5% | -4.8% | 0.2% | -9.3% | -10.6% | 35.4%
COc1cc2[nH]c(=O)c(C(=O)NCc3ccc(C)cc3)c(O)c2cc1OC | . | . | . | . | -1.8% | -3.8%
COc1ccccc1OCCn1c(CCNC(=O)C2CCCCC2)nc2ccccc21 | . | . | . | -16.8% | . | .
O=C(O)c1cccnc1Nc1cccc(C(F)(F)F)c1 | -4.0% | 18.4µM*! | 0.8% | ? | -0.4% | 5.5%
C/C=C1\COC(C(=O)NCc2ccccc2)(C(F)(F)F)C=C1C=C1CCCCC1 (stereo unspecified) | . | . | . | 79.4µM*! | -14.1% | -2.9%
